# High-throughput results deposited in PubChem BioAssay by Broad Institute.
# An excerpt weighted towards active compounds, which were near 4.8% of everything screened.
# HIF activator – HIF pathway transcriptional activators, primary screen, cell-based, U2OS HRE-luciferase, luminescence; U2OS HRE-luciferase reporter; normalized: DMSO 0%, desferrioxamine 100%; activation, % at 7.5 µM (by protocol); 300,000 compounds, 0.32% hits; AID 1910, 2009;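 active means mean activation of at least 10% of the iron chelator positive control signal, with at least half of replicates also reaching 10%; inconclusive means mean and replicate majority disagree about reaching 10%; inactive means mean and most replicates under 10%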
# AI-2 QS mod – Vibrio harveyi AI-2 quorum sensing modulators, primary screen, JMH597 strain, luminescence/OD600 ratio; 300,000 compounds, 0.4% hits; activity change, % at 7.5 µM; Vibrio harveyi JMH597 AI-2 luminescence/OD600 ratio, 9 h; stronger effect = lower value; strain lacks LuxN and CqsS sensors; 0 = neutral-control median; in the data active means activity change below about -75%, passing the limit was not always enough; inconclusive means no clear call, values can overlap the other calls;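 further: luminescence divided by OD600 gain over 9 h not by final OD600 alone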
# ALR H2O2 inh – inhibitors of human ALR sulfhydryl oxidase, primary screen, biochemical, H2O2 detection, HRP-luminol luminescence, single point; purified ALR, DTT oxidation; inhibition, % (no concentration beside the values); 290,000 compounds, 3.8% hits;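 active means mean replicate inhibition above about 79%, with every replicate also reaching it, limit read from the data; inconclusive means only one of the two criteria met; inactive means mean below limit and not every replicate reaching it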
# Target sequence (P55789 whole entry, looked up): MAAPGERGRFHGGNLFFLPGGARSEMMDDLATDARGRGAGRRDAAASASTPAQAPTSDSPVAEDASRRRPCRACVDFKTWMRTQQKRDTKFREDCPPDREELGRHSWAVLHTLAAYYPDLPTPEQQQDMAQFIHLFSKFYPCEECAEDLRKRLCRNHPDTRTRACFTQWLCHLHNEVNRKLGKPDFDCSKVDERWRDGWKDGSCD
# SUMO Mot1 rescue – yeast Mot1-301 growth rescue at high temperature, primary screen, SUMOylation pathway inhibitor project, S. cerevisiae, ATP luminescence, 38.5C; growth rescue, % at 18.8 µM; S. cerevisiae Mot1-301 growth rescue; percent above DMSO median, 100 means doubled; 320,000 compounds, 1% hits;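 active means every valid replicate shows activation above 250% relative to neutral control wells; inactive means the rest, any valid replicate at or below 250%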
# Numbers stand for hits; – = inactive; ? = inconclusive; · = no result shown.
SMILES,HIF activator,AI-2 QS mod,ALR H2O2 inh,SUMO Mot1 rescue
Nn1c(SCC(=O)Nc2ccc(N3CCOCC3)cc2)nnc1-c1cccc(F)c1,·,·,99,–
Cc1ccc([N+](=O)[O-])cc1N=Nc1c(C)[nH]n(C(N)=S)c1=O,–,–,98,–
CCOc1ccccc1CN1CCN(S(C)(=O)=O)CC1,14,–,–,–
CC1=C(C(=O)Nc2ccc(C)cc2C)C(c2ccc(Cl)cc2)n2nc(C(=O)OC(C)C)nc2N1 (stereo unspecified),–,–,–,655.2
CCC(C(=O)OC)n1cnc2scc(-c3ccc(C)c(C)c3)c2c1=O (stereo unspecified),–,–,–,–
O=C(CSc1nc2scc(-c3ccco3)c2c(=O)n1-c1ccccc1)NCC1CCCO1 (stereo unspecified),–,–,96,–
CC(=O)c1cccc(CN2CCC(C(=O)Nc3ccc(-c4cccc(C)c4)cc3)CC2)c1,–,–,–,–
CNc1ccc(C2(O)C(=O)c3ccccc3C2=O)cc1,–,–,83,–
O=S(=O)(c1ccc(Cl)s1)N1CCCc2cccc(O)c21,–,–,99,–
CCCOc1ccc(Cn2c(C)nc([N+](=O)[O-])c2SCC(O)COC)cc1[N+](=O)[O-] (stereo unspecified),–,–,99,–
O=C(c1cc(-c2ccc(Br)cc2)on1)N1CCCC1,–,·,–,–
O=C(NC(=S)N1CCCCC1)c1cccnc1,–,–,–,344
Cc1ccc(-c2ccc(C)c(N)c2C)c(C)c1N,–,–,83,–
O=C(CSc1nc2ccccc2o1)Nc1nc2ccccc2s1,–,–,–,–
Cc1ccc(C(=O)NCC(=O)NCCCc2ccccc2)cc1,–,–,–,–
Cc1cc(C)c(S(=O)(=O)N2CCOC2CNC(=O)C(=O)NCCCN2CCOCC2)c(C)c1 (stereo unspecified),–,–,–,–
Cc1ccccc1CN1CCN(C(C)C(=O)NNC(=O)c2ccc(F)cc2)CC1 (stereo unspecified),·,·,–,–
CC(C)(/C=N/NC(=O)CSCc1ccccc1Cl)CCC#N,–,–,98,–
O=C(CSc1nccn(-c2ccc(Br)cc2)c1=O)NCc1ccccc1,–,–,·,–
CCSc1cc(C)nc2c(-c3ccc(Cl)cc3)c(C)nn12,–,–,–,–
C=CCn1c(NCc2ccco2)nc2ccccc21,–,–,–,–
CCOC(=O)c1oc2c(O)c(O)ccc2c(=O)c1-c1nncn1-c1ccccc1,–,–,·,–
CCN(CC)S(=O)(=O)c1ccc2c(c1)c(=O)c(C(=O)NCCc1ccccc1)cn2C,–,–,–,–
Cc1cccc(-c2nc(CS(=O)CC(=O)NCc3ccco3)c(C)o2)c1 (stereo unspecified),–,–,99,–
COc1cc(/C=N/NC(=S)NCCN2CCOCC2)ccc1O,–,–,99,–
SMILES,HIF activator,AI-2 QS mod,ALR H2O2 inh,SUMO Mot1 rescue
COC1=C/C(=C/c2c(N)n3nc(CC(=O)N4CCCC4)sc3nc2=O)C=CC1=O,–,–,83.8,–
CCOc1ccccc1CN1CCN(CC2CC2)CC1CCO (stereo unspecified),–,–,–,–
CC1CCC/C(=N/Nc2nc3ccccc3s2)C1 (stereo unspecified),–,–,97,–
CCOc1ccc(CSc2nc(C)cc(COC)c2C#N)cc1OCC,–,–,–,–
COc1cc(Nc2c3ccccc3nc3ccccc23)cc(OC)c1OC,–,–,94,–
CCN(C(=O)CSc1n[nH]c(N)n1)C1CCCCC1,·,·,·,–
CCCCc1c(O)nc(SCC(=O)Nc2cccc3ccccc23)n(-c2ccccc2OC)c1=O,–,–,–,–
CN(C)c1ccc(C2(O)C(=O)c3ccccc3C2=O)cc1,–,–,–,–
CCN(CCNC(=O)Cn1c(=O)sc2ccccc21)c1ccccc1,–,–,98.2,–
COc1ccc(-n2cc(-c3ccccc3)[nH]c2=S)cc1,–,–,85.1,–
O=C(Cc1ccc(Br)cc1)NC1CCN(Cc2ccccc2)CC1,–,–,–,283
CCOC(=O)N/N=C\c1ccc([N+](=O)[O-])o1,–,-88.7,–,–
C=CCOc1ccc(/C=C\c2nc(O)c([N+](=O)[O-])c(=O)[nH]2)cc1OCC,–,–,97,–
COc1cccc(/C=C2\C(=O)C(=O)c3ccccc32)c1,–,–,100,–
Cc1ccc(CN(CC(O)COc2cccc3[nH]cc(C)c23)C(C)(C)C)cc1 (stereo unspecified),–,–,–,–
CCOC1=C/C(=C/c2c(N)n3nc(CC(=O)N4CCCC4)sc3nc2=O)C=CC1=O,–,–,99.2,–
Cc1cccc(/C(N)=N/OC(=O)c2ccc3c(c2)OCO3)c1,–,–,97.2,–
CC(=O)Nc1ccc(N=Nc2ccc(O)cc2)cc1,–,–,99,–
Cc1ccccc1CN1CCN(S(C)(=O)=O)CC1,–,–,–,–
Oc1ccccc1CN1CCCC(N2CCc3ccccc3C2)C1 (stereo unspecified),–,–,–,–
Cc1ccc(C(=O)CSc2nc(O)cc(=O)[nH]2)cc1C,–,–,·,–
CCCCN(C(=O)CSCc1ccc(C)cc1)c1c(N)n(CCC)c(=O)[nH]c1=O,–,–,–,–
COc1ccc(N2CCN(C(=O)c3ccc(SC)cc3OC)CC2)cc1,–,–,85,–
O=C(N/N=C/c1ccccn1)c1ccc(Br)cc1,15.7,?,–,–
CN1C(=O)/C(=C/c2ccccc2OCc2cccc(F)c2)NC1=S,–,–,–,–
SMILES,HIF activator,AI-2 QS mod,ALR H2O2 inh,SUMO Mot1 rescue
Oc1ccc(C23CCCC2C2(CCCC2)c2ccc(O)cc2O3)c(O)c1 (stereo unspecified),·,·,90,–
Cc1cc(OC(=O)c2ccccc2C(F)(F)F)c([N+](=O)[O-])c(=O)[nH]1,–,–,–,–
CCCCn1c(=O)[nH]c(=O)c2c1nc(Cn1ncc(Cl)c(Cl)c1=O)n2CCC,–,–,–,–
CCCN1CCC(NC23CC4CC(CC(C4)C2)C3)CC1,–,–,–,–
CCOC(=O)C(=NC1CCS(=O)(=O)C1)NNc1ccc(Br)cc1 (stereo unspecified),–,–,99.3,372.5
O=C(Cc1noc2ccccc12)Nc1ccc(Cl)cc1,–,-84.3,–,–
O=C(Nc1sc2c(c1C(=O)O)CCCC2)c1cccs1,–,–,–,–
Cc1ccc(C)c(-n2c(-c3csc(C)c3C)n[nH]c2=S)c1,–,–,89.4,–
O=C(/C=C/c1ccco1)NC(=S)Nc1ccccc1,–,-77,–,–
O=C(COc1ccc(Cl)cc1Cl)OCC(=O)c1ccc[nH]1,·,·,·,–
COc1ccc2ccccc2c1/C=N/Nc1cccc(C(=O)O)c1,?,–,–,–
